Compound activity as filed in PubChem.
MARV entry inh: qHTS for inhibitors of binding or entry into cells for Marburg Virus; Marburg virus pseudotyped entry inhibition, cell reporter; Potency, µM (top dose mostly 37.8 µM), for inactives: at the highest dose activity change, negative = inhibition, actives largely listed as inhibitors; 300,000 compounds, 1.8% hits; AID 540276, 2011; calls by dose curve; tested in HEK293 cells; also: potency is read from the fitted curve at half-maximal effect; % is scaled to controls: 0 for no effect and ±100 for the full control effect
FMDV antiviral: High Throughput Screening for Foot and Mouth Disease Virus Antivirals; FMDV antiviral cell-based qHTS; Potency, µM (highest dose often 57.9 µM), for the others: at the top dose activity change, negative = inhibition, actives largely listed as inhibitors; 410,000 compounds, 1.2% hits; AID 1159524, 2015; calls by dose curve; tested in HEK293T cells; also: read-out not given here; potency is read from the fitted curve at half-maximal effect; % is scaled to controls: 0 for no effect and ±100 for the full control effect; nearly all actives have a fitted effect of over 45% in size
HCMV antiviral: qHTS Assay for inhibitors of the human cytomegalovirus (HCMV); HFF cells, HCMV-luciferase reporter, 72 h; active compounds read low; activity change, negative = inhibition, % at 57.5 µM; 410,000 compounds, 4.5% hits; in the data active = activity change below about -60%; inconclusive = no clear call, values can overlap the other calls; inactive = above about -39%; also: % is scaled to controls: 0 for no effect and ±100 for the full control effect
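Cell-based, HFFs, 1000 cells/well, 16 h 37C; cpds in DMSO + HCMV-luc, MOI 1 PFU/cell; 72 h 37C; OneGlo luminescence after 5 min RT; norm. to buffer vs Salinomycin 10uM.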
LASV entry inh: qHTS for Inhibitors of binding or entry into cells for Lassa Virus. Lassa virus pseudotype entry inhibition, cell reporter. Potency, µM (highest dose often 37.9 µM), for the others: at the highest dose activity change, negative = inhibition, hits mostly inhibitors. 300,000 compounds, 1.2% hits. AID 540256, 2011; calls by dose curve; tested in HEK293 cells; also: potency is read from the fitted curve at half-maximal effect; % is scaled to controls: 0 for no effect and ±100 for the full control effect; nearly all actives have a fitted effect of over 50% in size
HCV inhibitor: qHTS Assay for Inhibitors of Hepatitis C Virus (HCV); Huh7.5.1 HCVcc-Cre infection, luciferase reporter, 44 h; Potency, µM (titrated, usually from 41.8 µM), for the others: at the top dose activity change, negative = inhibition, usual class: inhibitors; 340,000 compounds, 3.4% hits; AID 651820, 2012; also: potency is read from the fitted curve at half-maximal effect; % is scaled to controls: 0 for no effect and ±100 for the full control effect
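Antiviral activity was scored by luciferase reporter output from cells infected with HCVcc-Cre (~0.5 moi) in presence of compound, 44 h infection period, cells seeded 1,000/well 4 h prior.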
HCV inh confirm: qHTS Assay for Inhibitors of Hepatitis C Virus (HCV): Confirmation Assay for Cherry-picked Compounds; shares compounds with HCV inhibitor; HCVcc-Cre infectious virus cell assay, luciferase, inhibition; Potency, µM (highest dose often 41.8 µM), for inactives: at the top dose activity, negative = inhibition, actives largely listed as inhibitors; 640 compounds, 78% hits; AID 720575, 2013; also: potency is read from the fitted curve at half-maximal effect; nearly all actives have a fitted effect of over 80% in size
HCV cytotox: qHTS Assay for Inhibitors of Hepatitis C Virus (HCV): Cytotoxicity Counterscreen for Cherry-picked Compounds; Potency, µM (series often up to 41.8 µM), for the others: at the top dose activity change, negative = cytotoxicity, actives largely listed as inhibitors; HCV host cell line cytotoxicity counterscreen; 640 compounds, 22% hits; shares compounds with HCV inhibitor;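 also: potency is read from the fitted curve at half-maximal effect; 44 h compound exposure; % is scaled to controls: 0 for no effect and ±100 for the full control effect; nearly all actives have a fitted effect of over 55% in size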
* marks the source's active call; other numbers are inactive results; ? = inconclusive; / = not tested or not shown; [ ] = remark or other dose. Only some compounds are listed: those with a hit (about 7.9% of all), similar ones and a draw of the others. Unless noted, calls follow the shape of the dose curve; as a rule, active = well fitted curve in the direction sought with a large enough effect; inconclusive = small, poorly fitted or top-dose-only effect, or another doubt; inactive = no such curve, though single readings can be large; an effect the other way counts as inactive or inconclusive.

SMILES | MARV entry inh | FMDV antiviral | HCMV antiviral | LASV entry inh | HCV inhibitor | HCV inh confirm | HCV cytotox
COc1cc(C(=O)O/N=C(\N)c2ccc([N+](=O)[O-])cc2)cc(OC)c1OC | -4% | -24% | 0 | -23% | ? | ? | 26%
CCC[n+]1c(C)sc2c3c(ccc21)CCCC3 | ? | ? | / | ? | 7.1µM* | 25µM* | 30%
COc1ccc(NC(=S)NCCSc2ccc(Cl)cc2)c(OC)c1 | ? | -8% | -26 | ? | 5.6µM* | 25µM* | -24%
COC(=O)c1sc(NC(=O)/C=C/c2ccccc2Cl)nc1C | ? | 14% | 4 | 10%[46.1 µM] | 5.6µM* | ? | 1%
Cc1cc2oc(C(=O)Nc3ccc(S(N)(=O)=O)cc3)cc(=O)c2cc1C | -13%[46.1 µM] | -12% | 3 | 7%[46.1 µM] | / | / | /
COc1ccc(NC(=O)c2nnn(Cc3nc(-c4cc(Br)ccc4OC)oc3C)c2C)cc1 | 4%[46.1 µM] | -30% | 7 | 8%[46.1 µM] | / | / | /
O=C(NC(Nc1ncc(S(=O)(=O)c2ccc([N+](=O)[O-])cc2)s1)(C(F)(F)F)C(F)(F)F)c1ccc(Cl)cc1 | 3.2µM* | ? | -96* | ? | 4.5µM* | 4.4µM* | 7.9µM*
COc1ccc(-c2cn(CCc3c[nH]c4ccccc34)nn2)cc1 | / | 3% | ? | / | ? | / | /
O=C(C[C@@H]1C/C=C\C[C@@H](NC(=O)OCC2c3ccccc3-c3ccccc32)C(=O)OCCNC1=O)N[C@@H](CO)Cc1ccccc1 | / | -17% | -8 | / | 1.8µM* | ? | -13%
Fc1ccccc1-n1ncc2c1ncn1nc(-c3ccccc3Cl)nc21 | ? | 39% | -2 | 1%[46.1 µM] | / | / | /
CCOc1ccc2[nH]c3c(NCCO)ncnc3c2c1 | / | 13% | 48 | / | 13% | / | /
